Activity calls are given as the source filed them. Calls come from the whole dose curve.
Tests used:
Test in all cases: Confirmatory Screen for Target Class Profiling of Small Molecule Inhibitors of Methyltransferases (AID 1745852); for activity change, negative = inhibition: % is set by controls: 0 for no effect and ±100 for the full control effect
[1] = biological target: Catechol O-methyltransferase (Homo sapiens) (UniProt P21964); conditions: MTase-Glo luminescence, SAH detection, recombinant enzyme; measured here: COMT max response; stronger effect = lower value
Chain of Catechol O-methyltransferase (Homo sapiens) (P21964 whole entry, looked up): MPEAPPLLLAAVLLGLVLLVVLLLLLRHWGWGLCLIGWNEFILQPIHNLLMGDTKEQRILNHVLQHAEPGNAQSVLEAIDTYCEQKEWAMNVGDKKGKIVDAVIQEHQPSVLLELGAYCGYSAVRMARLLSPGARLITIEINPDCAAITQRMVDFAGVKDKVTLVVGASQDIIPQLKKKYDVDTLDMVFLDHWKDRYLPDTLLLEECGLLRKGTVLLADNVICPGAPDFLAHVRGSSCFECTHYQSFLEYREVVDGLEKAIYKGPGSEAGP

[2] = biological target: Guanidinoacetate N-methyltransferase (Homo sapiens) (UniProt Q14353); conditions: activity change, negative = inhibition: at 57.3 µM (top of the series) unless noted
[3] = biological target: Nicotinamide N-methyltransferase (Homo sapiens) (UniProt P40261); conditions: MTase-Glo luminescence, SAH detection, recombinant enzyme; measured here: NNMT max response; stronger effect = lower value
Chain of Nicotinamide N-methyltransferase (Homo sapiens) (P40261 whole entry, looked up): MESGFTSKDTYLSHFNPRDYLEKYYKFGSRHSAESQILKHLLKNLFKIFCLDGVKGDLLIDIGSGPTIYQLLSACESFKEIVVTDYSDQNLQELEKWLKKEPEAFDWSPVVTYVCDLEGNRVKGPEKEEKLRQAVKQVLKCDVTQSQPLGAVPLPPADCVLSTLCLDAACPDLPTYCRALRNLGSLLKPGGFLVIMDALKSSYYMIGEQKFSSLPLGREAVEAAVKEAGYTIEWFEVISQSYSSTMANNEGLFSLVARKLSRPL

[4] = biological target: Phenylethanolamine N-methyltransferase (Homo sapiens) (UniProt P11086); conditions: MTase-Glo luminescence, SAH detection, recombinant enzyme; measured here: PNMT max response; stronger effect = lower value
Chain of Phenylethanolamine N-methyltransferase (Homo sapiens) (P11086 whole entry, looked up): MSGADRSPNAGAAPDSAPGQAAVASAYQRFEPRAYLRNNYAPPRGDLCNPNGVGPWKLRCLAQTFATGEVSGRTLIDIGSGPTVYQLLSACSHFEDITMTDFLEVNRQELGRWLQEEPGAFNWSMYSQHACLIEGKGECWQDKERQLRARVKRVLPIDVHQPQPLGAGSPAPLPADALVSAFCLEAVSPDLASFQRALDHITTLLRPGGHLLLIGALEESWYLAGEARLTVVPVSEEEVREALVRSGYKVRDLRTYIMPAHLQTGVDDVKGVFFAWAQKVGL
Potency is the fitted concentration of half-maximal effect.

SMILES | activity [1] [%] | activity change, negative = inhibition [2] | activity [3] [%] | activity [4] [%] | Potency [2]
CN1CCC(N2CC[C@H](c3nc4ccc(C(F)(F)F)cc4[nH]3)C2)CC1 | 7.98 | 9.6% [at 85.7 µM] | 10.1 | 7.95 | –
CC(C)c1nccn1CCCNc1nc(-c2ccncc2)nc2c1cnn2C | -28.8 | -15.2% | -20.9 | -44.2 | –
COc1ccc(OC)c2c1cc1n2CC(C)(C(=O)NC2CCCCC2C)N(Cc2ccco2)C1=O (stereo not given) | -9.78 | -6.29% | -25.6 | -10.3 | –
Cc1noc2c(NC3CCN(C)CC3)cc(-c3cccs3)nc12 | 7.59 | 13.7% [at 85.7 µM] | 0.3 | -6.76 | –
Cc1cccc(N2CCN(C(=O)c3ccc4c(=O)[nH]c5c(C(=O)NC(C)C)sc(=S)n5c4c3)CC2)c1C | -37.2 | 0.0257% | -76.7 | -28.7 | –
CC(C)c1nccn1CCCNC(=O)c1ccc(N2CCCC(CO)C2)nc1 (stereo not given) | 2.58 | 1.26% | 6.68 | 5.49 | –
CN(Cc1ccccc1)C1(C(=O)NC2CCC(O)CC2)Cc2ccccc2C1 (stereo not given) | 2.67 | 3.98% | 7.08 | 6.38 | –
CCNc1nccc(N2CCC(CC(=O)NCC(C)C)CC2)n1 | -2.4 | -5.08% | -6.4 | -1.27 | –
Nc1nc(NCc2ccc(Cl)cc2Cl)cc(C2CC(O)C2)n1 (stereo not given) | 1.79 | -2.38% | -23.3 | -0.704 | –
COc1ccc(-c2nc3ccncc3[nH]2)cc1 | -92.6 | – | -106 | -86.1 | 12.4 µM (active)
Cc1nccn1CCC1CCN(c2nccc(-c3ccccn3)n2)CC1 | 9.05 | 8.46% | 5.85 | 7.66 | –
O=C(CCc1nnc2n(Cc3ccc(Cl)cc3)c(=O)c3ccccc3n12)N1CCC(N2CCCCC2)CC1 | -4.51 | -0.992% | -21.6 | 0.847 | –
O=C(c1ccc(Cl)cc1)N1CC2(CCN(CC3CC3)CC2)Cc2ccccc21 | -9.09 | -2.34% | -9.37 | -4.04 | –
COc1ccc(CCN2C(=O)c3cc4occc4n3CC2(C)C(=O)NC2CCCCC2)cc1OC (stereo not given) | 2.48 | 0% | -47.9 | 1.36 | –
CCC1Oc2ccc(NS(=O)(=O)c3ccc(Cl)cc3)cc2CN(Cc2ccc(F)cc2)C1=O (stereo not given) | -6.43 | -14.3% | -24.1 | -6.42 | –
O=C(O)c1ccc2c(c1)C1C=CCC1C(c1cccc(F)c1)N2 (stereo not given) | -2.11 | 2.71% | 0.825 | -2.83 | –
CCc1cc2c(cc3n2CC(C)(C(=O)NC2CCC(C)CC2)N(C(C)CCc2ccco2)C3=O)s1 (stereo not given) | -10.7 | -18.6% | -6.06 | -12.3 | –
O=C(CCc1nnc2n(Cc3ccc(Cl)cc3)c(=O)c3ccccc3n12)NCCN1CCCC1 | 4.15 | 1.71% | -12.3 | 0 | –
COc1cccc(N2C(=O)c3cc4occc4n3CC2(C)C(=O)NC2CCCCCC2)c1 (stereo not given) | -4.86 | -2.57% | -10.8 | -10.9 | –
C[C@H]1CN(C(=O)c2nn(C)c3ccccc23)C[C@@H]1c1nc(-c2cccnc2)no1 | 15.6 | 7.54% | -94 | 7.38 | –
Cc1ccc(NC(=O)N2CCc3c(c4ccccc4n3CC3CC3)C2)cc1 | 6.89 | 14.5% | 5.96 | 6.82 | –
COc1cccc(NC(=O)Cn2c(=O)oc3cc(S(=O)(=O)N4CCCC4)ccc32)c1 | 3.1 | 0.138% | 4.37 | -58.7 | –
CCCn1c(=O)c2ccccc2n2c(=O)n(CC(=O)c3cccc(Cl)c3)nc12 | -8.93 | -4.81% | -46.1 | -9.61 | –
Cc1ccc2c(c1)c(=O)[nH]c1c(C(=O)NCc3ccc4c(c3)OCO4)sc(=S)n12 | -32.7 | – | -60.7 | -35.6 | 17.1 µM (active)
O=C(CCC[C@@H]1[C@H]2CCCN3CCC[C@@H](CN1Cc1ccccc1)[C@@H]23)Nc1cccnc1 | -3.16 | -5.99% | -11.8 | -2.62 | –

Reference: PubChem BioAssay (NCATS)
